In the library only some 1.3% were active in any assay of this set; here they are far more common.
CRFBP-R2 block: antagonists of CRF-BP/CRF-R2 complex, primary screen, cell-based, HEK293, calcium dye fluorescence, uHTS | CRF-induced calcium fluorescence | inhibition, % at 11.8 µM | actives 0.59% (n = 350,000);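 active = inhibition of the ligand-induced calcium signal above about 50% at the single tested concentration, limit read from the data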
cardiac RTF act: cardiac RTF calcium sensitivity activators, primary screen, biochemical, IANBD-TnC fluorescence, EC20 calcium. IANBD-labeled TnC RTF fluorescence at EC20 calcium; 0% EC20 calcium, 100% full calcium. activation, % at 7.2 µM. AID 493008, 2010. actives 0.24% (n = 340,000);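 active = activation above the mean over all tested compounds plus 3 SD, cut at about 30% in these data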;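 also: rise in fluorescence read as greater calcium sensitivity of cardiac thin filaments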
RTF Ca sens inh: cardiac RTF calcium sensitivity inhibitors, primary screen, biochemical, IANBD-TnC fluorescence, EC70 calcium | IANBD-labeled cardiac RTF, Ca2+ fluorescence | inhibition, % at 7.15 µM | actives 0.12% (n = 340,000) | AID 493244, 2011;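 active = inhibition above the mean inhibition of all tested compounds plus 3 SD, cut at about 17% in these data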;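 also: assay run at fixed EC70 calcium of 1.6 mM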
CRFBP-R2 agonist: agonists of CRF-BP/CRF-R2 complex, primary screen, cell-based, HEK293, calcium dye fluorescence, uHTS; actives 0.46% (n = 350,000); CRF-binding protein / CRF receptor 2 complex (human); calcium dye fluorescence (FLIPR); percent of saturating CRF peptide response; activation, % at 13.2 µM;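 active = activation of at least 50%, plus an integration ratio under a set limit after plate pattern correction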;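 also: plate controls were neutral control wells without compound for no effect and CRF at EC100 for full effect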
Active calls of the source: *; . = no result shown.

SMILES	CRFBP-R2 block	cardiac RTF act	RTF Ca sens inh	CRFBP-R2 agonist
N=c1oc2ccc(Br)cc2cc1C(=O)NCc1ccc(F)cc1	-17.2	-3.4	1.2	2.6
CC1CCN(S(=O)(=O)c2ccc3c(c2)NC(=O)CS3)CC1	62.8*	-0.3	-1.2	0.8
CC(c1ccco1)N(C(=O)c1cccc(Br)c1)c1ccccn1 (stereo not given)	-3.2	-0.5	5.8	-1.1
O=S(=O)(c1ccc(F)cc1)N1CCN(C(=S)NCC2CCCO2)CC1 (stereo not given)	-1.4	-2.2	-2.7	-0.2
c1ccc2c(CN3CCCCC3)csc2c1	35.1	-1.9	0.8	96.3*
O=C(Nc1scc(-c2ccccc2)c1C(=O)O)c1ccccc1F	23.8	-1.1	0.8	-2.0
COc1ccccc1-c1ccc(SCc2ccccc2)nn1	12.8	-1.6	-3.4	-0.4
CCn1nc(-c2ccccc2)c2nc3ccccc3nc21	-187.7	50.1*	-90.2	159.5*
CN1C(=O)C(N=Nc2ccc([N+](=O)[O-])cc2)SC1=S (stereo not given)	68.1*	-6.6	-15.9	70.3*
Cc1cc(N2CCOCC2)nc(N)n1	-60.9	5.7	-8.9	164.3*
O=C(COC(=O)CCc1ccc(S(=O)(=O)N2CCOCC2)cc1)Nc1ccccc1OC(F)F	105.0*	-11.1	3.5	2.4
COc1ccc(-n2c(O)c(/C=N/NS(=O)(=O)c3cc(C)ccc3C)c3ccccc3c2=O)cc1OC	-153.8	113.7*	-69.7	111.0*
CN(C)S(=O)(=O)c1cccc(C(=O)N(Cc2ccc(F)cc2)Cc2ccco2)c1	12.4	-1.2	-4.3	-1.6
CC(C)Cc1nnc(NC(=O)c2ccc3c(=O)n4c(nc3c2)CCC4)s1	11.6	-0.7	-2.8	-1.3
CCOC(=O)C(CCCCOc1ccc([N+](=O)[O-])cc1)C(=O)OCC	61.6*	8.8	-1.2	-4.2
CCCCn1c2nc3ccccc3nc2c2c(=O)n(CCC)cnc21	0.0	-2.8	1.7	1.5
CCN(CC)C(=O)c1c(C)nc2ccccn12	85.4*	-3.9	-2.4	-7.8
CCCOc1ccc(C2=CSC3=NCCN23)cc1[N+](=O)[O-]	-0.6	-1.2	-6.6	-0.2
Cc1ccc(S(=O)(=O)N2CCCCCC2)cc1[N+](=O)[O-]	58.1*	5.6	-24.1	-1.0
O=C1CSC(c2ccccn2)N1c1ccc(C(F)(F)F)cc1 (stereo not given)	10.2	1.9	-1.2	-0.6
COc1ccccc1N(CC(=O)N1CCCCC1C)S(=O)(=O)c1ccc(Cl)cc1 (stereo not given)	-11.5	.	.	55.2*
COC(=O)C1CSc2[nH]c(=O)sc2C1c1ccc(O)c(OC)c1 (stereo not given)	77.3*	5.1	-19.3	-0.6
COc1ccccc1N1CCN(C(=O)c2oc3c(c2C)C(=O)CC(C)(C)C3)CC1	0.4	-6.6	-1.6	-1.6
Nc1nc(Cl)cc(N2CCOCC2)n1	-12.7	-4.5	-2.6	-0.2
N#C/C(=C\Nc1ccc2cn[nH]c2c1)c1nc(-c2ccccc2)cs1	-3.1	-5.6	-2.3	-0.7
SMILES	CRFBP-R2 block	cardiac RTF act	RTF Ca sens inh	CRFBP-R2 agonist
O=C(COC(=O)c1ccncc1)Nc1ccccc1	10.5	1.1	-8.3	2.2
O=C(NNC(=O)c1ccc(S(=O)(=O)N2CCCCC2)cc1)c1ccccc1	-21.1	1.3	-15.3	-0.6
CCCCNC(=O)CCc1nc2cccnc2n1Cc1ccc(OC)cc1	69.0*	9.9	10.6	-2.3
Cc1ccccc1C(=O)Nc1scc(-c2ccc(Br)cc2)c1C(=O)O	67.8*	8.1	0.3	-1.3
CC(=O)Nc1sc(/C(C#N)=C/c2ccc(Cl)c(Cl)c2)nc1-c1ccc(C)cc1	-319.6	76.4*	-24.1	280.7*
O=C(NCCOC(=O)C1COc2ccccc2O1)c1cccnc1 (stereo not given)	-91.4	-0.2	2.3	64.2*
C=CCOc1ccc(/C=C2\SC(=S)N(NS(=O)(=O)c3ccccc3)C2=O)cc1	52.7*	-3.0	-3.4	0.7
CN(CC(=O)Nc1ccc(Cl)cc1)C(=O)C1=COCCO1	-2.4	2.4	-12.9	-0.2
CCCCNC(=O)c1cn(CC)c2ccc(S(=O)(=O)N3CCCCCC3)cc2c1=O	59.8*	4.4	-5.0	1.6

Assay outcomes: PubChem BioAssay, several laboratories
